This note sets out measurements from PubChem BioAssay (NCATS).

Records with an inconclusive call do not appear. Where a call stands in place of a potency, no number is given. Active and inactive are the calls of the source. Calls come from the whole dose curve. Square brackets hold non-standard residues; d marks the D form. Peptide text beside a SMILES is read from it. Nle = CCCC[C@H](N)C(=O)O
Potency is the fitted concentration of half-maximal effect.

A short description of one assay: Confirmatory qHTS for VERO E6 Cytotoxicity Assay: Counterscreen for SARS-CoV-2 CPE Assay (AID 1508605). Note: nearly all actives have a fitted effect of over 60% in size. To be noted: cell viability luminescence; series mostly up to 20 µM.
`CCc1ccccc1OC[C@@H](O)CN[C@H]1CCCc2ccccc21`: the Potency entry is “inactive”.
For `COc1ccc(-c2csc(NC(=O)[C@H]3CCCCN3S(=O)(=O)c3ccc(C)cc3)n2)cc1`, the Potency entry was “inactive”.
As to `CCN(CC)CC1CCN(c2ncc3ncnc(Nc4ccc(F)c(Cl)c4)c3n2)CC1`, the Potency is 11.2 µM (active).
As for `CC1CCN(C(c2ccc(F)cc2)c2ccc(C(C)C(=O)O)cc2-c2ccc(C(F)(F)F)cc2)CC1` (stereo unspecified), the Potency is 11.2 µM (active).
Still for that read-out and setting: the value for `NC(=O)c1cnc(N[C@@H]2CCCC[C@@H]2N)nc1Nc1cccc(-n2nccn2)c1` was “inactive”; that for `CS(=O)(=O)NCC1CCC(Nc2nc3c(s2)CCSc2ccccc2-3)CC1` (stereo unspecified) was “inactive”.
On the same count and under the same terms, the value for `CC(C)(C[C@@](O)(Cc1cc2ccncc2[nH]1)C(F)(F)F)c1cc(F)ccc1O` was “inactive”; that for `C[C@H](NC(=O)[C@H](Cc1ccccc1)NC(=O)OCc1ccccc1)C(=O)CF` was “inactive”.

The nature of the next assay: Confirmatory qHTS for activators (rescue) of SARS-CoV-2 Cytopathic Effect (CPE) (AID 1508606). Note: nearly all actives have a fitted effect of over 70% in size. To be noted: Vero E6 SARS-CoV-2 CPE rescue, viability luminescence; series mostly up to 20 µM.
For the compound `CCCC[C@@H](C=O)NC(=O)[C@H](CC(C)C)NC(=O)[C@H](CC(C)C)NC(C)=O` (Ac-Leu-Leu-[Nle]-aldehyde), the Potency is 2 µM (active).
Still for that read-out and setting: the value for `CC1(C)CC[C@]23CO[C@@]4(CCC5[C@@]6(C)CC[C@H](O[C@@H]7OC[C@H](O[C@@H]8O[C@H](CO)[C@@H](O)[C@H](O)[C@H]8O[C@@H]8OC[C@@H](O)[C@H](O)[C@H]8O)[C@H](O)[C@H]7O[C@@H]7O[C@H](CO)[C@@H](O)[C@H](O)[C@H]7O)[C@@](C)(CO)C6CC[C@@]5(C)[C@]4(C)C[C@H]2O)[C@@H]3C1` (stereo partly specified) was “inactive”; that for `CC1=CC2OC3CC(O)[C@@](C)(C34CO4)[C@@]2(C)C(O)C1=O` (stereo partly specified) was “inactive”; that for `CCC(CC)COC(=O)[C@H](C)N[P@](=O)(OC[C@H]1O[C@@](C#N)(c2ccc3c(N)ncnn23)[C@H](O)[C@@H]1O)Oc1ccccc1` was 10 µM (active).
As to `COc1cc2nc(N3CCCCC3)nc(NC3CCN(C)CC3)c2cc1OC`, the Potency is 3.55 µM (active).
Regarding `O=C1c2ccccc2-c2nc3nnnn3nc21` (tested in a mixture with another compound), the Potency entry is “inactive”.
The same measure, in the same setting: the value for `COC(=O)Nc1cc(Nc2cc(NC3CC3)c3ncc(C#N)n3n2)c(Cl)c(N2CCN(C)CC2)c1` was “inactive”; that for `CCN(CC)CCCS(=O)(=O)N[C@H](CCc1ccccc1)c1nc(Cc2ccc(Br)cc2)no1` was 11.2 µM (active).
With `CCCCCCCCC(=O)N[C@H](CN1CCCC1)[C@H](O)c1ccc2c(c1)OCCO2`, the Potency is 8.91 µM (active).
The same measure, in the same setting: the value for `Nc1ncnc2c1c(-c1ccc(Oc3ccccc3)cc1)nn2[C@@H]1CCCNC1` was “inactive”.
For the compound `COc1cc(-n2cnc3cc(-c4ccc(Cl)cc4)sc3c2=O)ccc1OCCN1CCCC1`, the Potency was 3.55 µM (active).
The same measure, in the same setting: with `CCC(C)C(=O)OC1C(C)C2(O)C(C=C(CO)CC3(O)C(=O)C(C)=CC32)C2C(C)(C)C12OC(=O)C(C)C` (stereo unspecified) the entry was “inactive”; with `COc1ccc2c(c1)CN(C(=O)CCN1CCC(Cc3ccccc3)CC1)CCS2`, 4.92 µM (active).
Same read-out and setting: the value for `CC/C(=C(/CC)c1ccc(O)c(CN(CC)CC)c1)c1ccc(O)c(CN(CC)CC)c1` was 8.91 µM (active); that for `COc1ccccc1N1CCN(CC[C@@](C)(C(=O)C2CCCCC2)c2ccccc2)CC1` was 10 µM (active); that for `CCN(CC)CC1CCN(c2ncc3ncnc(Nc4ccc(F)c(Cl)c4)c3n2)CC1` was “inactive”.
The same measure, in the same setting: the value for `CC1CCN(C(c2ccc(F)cc2)c2ccc(C(C)C(=O)O)cc2-c2ccc(C(F)(F)F)cc2)CC1` (stereo unspecified) was “inactive”; that for `C[C@H](NC(=O)[C@H](Cc1ccccc1)NC(=O)OCc1ccccc1)C(=O)CF` was 0.126 µM (active).
